target: Shiga toxin 2 (Escherichia coli O157:H7) (UniProt P09385+P09386); assay: E. coli 0.157:H7 Shiga Toxin SOP - stx2 screening assay; format: functional; set-up: scale not given: direction of the effect not stated beside the values; settings: 30 µM

Structure (SMILES) | Percent Effect [%]
c1ccc(CCN2CCN(c3ccc4nncn4n3)CC2)nc1 | -28.9
Cc1ccc(N2CCCC(NCC(=O)NCC3CC3)C2)nn1 (stereo not given) | -32.6
CCc1cnc(CN(C)C2CCN(CCS(C)(=O)=O)C2)o1 (stereo not given) | -7.2
CCn1cc(CN2CCc3nc(N4CCOCC4)nc(O)c3CC2)cn1 | -19.4
NC(=O)NC(=O)CCN1CCCN(c2nccs2)CC1 | -33.2
CC1CCN(C(=O)c2ccn(COc3ccc(F)cc3)n2)CC1 | -44.1
COCC(=O)N1CCC(c2nccnc2Oc2cccnc2C)CC1 | 6.27
Cc1cnc(CN(C)C2CCN(CCc3cnn(C)c3)C2)o1 (stereo not given) | 9.7
Cc1noc(C)c1CN1CCN(Cc2nccn2C)C(C)C1 (stereo not given) | 1.27
COCCN(Cc1ccoc1)C(=O)c1cccnc1SC | -0.408
COCc1c(C(=O)NC2CCCC2)nnn1-c1ccc(C)cc1 | 10.2
O=C(NCCC1=CCCCC1)C1CCN(c2ccc3nncn3n2)CC1 | -16.7
COCCN1CCc2cc(C(=O)NCC3CC3)c(NC(C)C)nc2CC1 | 6.55
CN1CCC(c2cccc(Cc3ccc(F)cc3)n2)CC1 | -29.1
O=C(c1cnccn1)N1CCN(Cc2csc(-c3ccccc3)n2)CC1 | 26.4
CC(C)c1nc(C2CCCN2C(=O)c2ccc(N(C)C)nn2)no1 (stereo not given) | 18.3
NC(=O)c1ccc(N2CCCCC2)c(NC(=O)c2cc(Br)ccc2F)c1 | -50.5
CN(C)C(=O)[C@@H]1CCO[C@@H]2CCN(Cc3ccccc3)C[C@@H]21 | -27
Cc1nc(N2CCN(C(=O)c3ccc(O)cc3)CC2)c2cnn(C)c2n1 | 3.77
COCC1CN(C(=O)COc2ccccc2)Cc2cn(C)nc21 (stereo not given) | 0.0839

Structure (SMILES) | Percent Effect [%]
CCc1cc(N[C@H]2CC[C@H](O)CC2)n2nc(C)c(C)c2n1 | -12.4
CCc1nc(CN2CCCC(N(C)Cc3cnc(C)s3)C2)no1 (stereo not given) | 4.86
Cc1cc(C(=O)N2CCc3nnc(N)cc3C2)c(C)n1C1CC1 | -1.08
O=C1COC2(COCCN(Cc3cccnc3)C2)CN1c1ccoc1 (stereo not given) | -7.3
Cn1c(CN2CCOCC2)nnc1C1CCN(C(=O)C2CCCC2)CC1 | -33.5
CN(C)C(CNC(=O)c1cc2c([nH]c1=O)CCCC2=O)c1ccsc1 (stereo not given) | -21.1
Cc1cc(C)n(CC2CCCN2C(=O)c2ccc3c(c2)nnn3C)n1 (stereo not given) | -34.8
COc1ccc(CN2CCC(O)CC2)c(OC)c1 | 7.95
CCNC(c1ccc(OC)cc1)c1cccnc1 (stereo not given) | 1.33
O=C(CC1CCCC1)N1CCCC1c1nc(O)cc(-c2ccccn2)n1 (stereo not given) | -10.1
Fc1cccc(-n2ccc(CN3CCCCC3Cn3cncn3)n2)c1 (stereo not given) | 17.2
COCC(=O)N1CCC2(CC1)COCCN2CCN(C)C | -1.86
Cc1nnc2n1CCN(CCOc1ccccc1)C2 | -21.5
CN1CCCC(Cc2cncc(C(=O)NCC3CC3)c2)C1 (stereo not given) | 2.18
Cc1cc(N2CCCC2c2cnccn2)ncn1 (stereo not given) | 9.94
O=C(COC[C@H]1CC[C@H]2[C@H](CCN2c2ncccn2)O1)N1CCCC1 | -24.1
CC(C)(C)c1nnc(CN2CCCC(c3cc(C(N)=O)[nH]n3)C2)o1 (stereo not given) | 19.9
CN(C)C(=O)C1CN(Cc2ccccc2)CCN(S(C)(=O)=O)C1 (stereo not given) | -6.7
COCCN1CCN(Cc2cccc(C(N)=O)c2)CC1C (stereo not given) | -42.8
c1nc2n(n1)CC(NCc1csc(-c3ccsc3)n1)CC2 (stereo not given) | -23.2

Source: ChEMBL document CHEMBL3988442, “University of Dundee, Small-Polar-MMV Screening Library” (2021)
